According to PubChem BioAssay (NCI):
Compounds without any hit were thinned out: in the full panel of roughly 83,000, 20% have a hit.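 Single-concentration screen, 48 h exposure, 96-well plates. Endpoint: percent growth. Below 10 = active.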 Active and inactive are the calls of the source.

Columns and labels:
Assay in all cases: NCI-60 one-dose screen, 48 h (100 = growth as untreated, 0 = no growth, -100 = all killed)
NCI-H226 lung = settings: 10 µM
NCI-H322M lung = settings: 10 µM
HOP-62 NSCLC = settings: 10 µM
NCI-H460 lung = settings: 10 µM
A549/ATCC NSCLC = settings: 10 µM
COLO 205 colon = settings: 10 µM
DU-145 prostate = settings: 10 µM
K-562 leukemia = settings: 10 µM
SF-539 CNS = settings: 10 µM
M14 melanoma = settings: 10 µM
HCT-15 colon = settings: 10 µM
HT29 colon = settings: 10 µM
SNB-75 CNS = settings: 10 µM
U251 CNS = settings: 10 µM
LOX IMVI melanoma = settings: 10 µM
MOLT-4 leukemia = settings: 10 µM
SR leukemia = settings: 10 µM
RPMI-8226 leukemia = settings: 10 µM
SK-OV-3 ovarian = settings: 10 µM
MDA-MB-468 breast = settings: 10 µM unless noted

Measured: growth

COc1ccc(C2c3sc4ccc(C)cc4c3Oc3nc(N)nc(N)c32)cc1 (stereo not given)
inactive: NCI-H226 lung 78.5% | NCI-H322M lung 89.3% | HOP-62 NSCLC 79.4% | NCI-H460 lung 88.8% | A549/ATCC NSCLC 92.2% | COLO 205 colon 93.7% | DU-145 prostate 102% | K-562 leukemia 50.9% | SF-539 CNS 69.6% | M14 melanoma 74.8% | HCT-15 colon 59.9% | HT29 colon 99.1% | SNB-75 CNS 70.9% | U251 CNS 83.1% | LOX IMVI melanoma 80.8% | MOLT-4 leukemia 89.9% | SR leukemia 51.2% | RPMI-8226 leukemia 83.6% | SK-OV-3 ovarian 89.3% | MDA-MB-468 breast 79.8%

O=C(Nc1ccc(OCc2ccc(F)cc2)cc1)Nc1ccc(Cl)c(C(F)(F)F)c1
active: NCI-H460 lung 6.77% | COLO 205 colon -79.2% | K-562 leukemia 9.32% | SF-539 CNS 8.73% | M14 melanoma 9.01% | HCT-15 colon 7.42% | LOX IMVI melanoma -47.4% | MOLT-4 leukemia 6.64% | SR leukemia -7.46% | RPMI-8226 leukemia -1.27% | SK-OV-3 ovarian -26.5% | MDA-MB-468 breast -8.31%
inactive: NCI-H226 lung 15% | NCI-H322M lung 21.9% | HOP-62 NSCLC 11.4% | A549/ATCC NSCLC 16.4% | DU-145 prostate 31.6% | HT29 colon 11.9% | SNB-75 CNS 21% | U251 CNS 10.3%

COc1cc(C2CC(c3ccc(Oc4ccc(Cl)cc4)cc3)=NN2c2nc(-c3ccc(Cl)cc3)c(C#N)c(N3CCOCC3)n2)cc(OC)c1OC (stereo not given)
inactive: NCI-H226 lung 90.4% | NCI-H322M lung 98% | HOP-62 NSCLC 98.9% | NCI-H460 lung 107% | A549/ATCC NSCLC 97.9% | COLO 205 colon 101% | DU-145 prostate 106% | K-562 leukemia 97.5% | SF-539 CNS 95.7% | M14 melanoma 99% | HCT-15 colon 95.7% | HT29 colon 106% | SNB-75 CNS 78.3% | U251 CNS 102% | LOX IMVI melanoma 80.6% | MOLT-4 leukemia 105% | SR leukemia 88.5% | RPMI-8226 leukemia 104% | SK-OV-3 ovarian 102% | MDA-MB-468 breast 107%
